The results in this text go back to PubChem BioAssay (NCI).

Each structure is given as a SMILES string. This is part of a sample that, as a whole, favours compounds with a hit. Of some 83,000 tested, about 20% had one in any assay.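 Negative percent growth values reflect cell death: -40 means 40% of the cells present at the start died, and -100 means all died.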 Unmarked numbers belong to inactive results. The source made the active and inactive calls. The calls were made as follows: active = growth percent below 10; inactive = the rest.

The first test deals with UACC-257 melanoma. Briefly: NCI-60 one-dose screen, 48 h (100 = growth as untreated, 0 = no growth, -100 = all killed). The conditions noted are these: 10 µM unless noted.
Consider `O=C(Nc1cccnc1Nc1ccc(F)cc1)c1cn(Cc2cccc(Oc3ccccc3)c2)nn1`, for which the growth was 87.4%. Still for that read-out and setting: the result for `COc1ccc(-c2cn(-c3cc(OC)c(OC)c(OC)c3)c(=O)n2C(C)=O)cc1` reads 82%; that for `COc1ccc(-c2nnc3n(C)c(=O)c4ccccc4n23)cc1N`, 49.8%; that for `CCN(CC)c1ccc(/C=C/C(=O)c2ccc(Nc3nc(Nc4ccccc4)nc(Nc4ccccc4)n3)cc2)cc1`, 73.1%. On the same count and under the same terms, the result for `COP(=O)(OC)C(C)(C)CC(=O)CC(C#N)(C#N)C(C#N)C#N` reads 103%. With `N#CC1CCc2c(c(-c3cn[nH]c3C(F)(F)F)nc3c(F)cc4[nH]ncc4c23)C1` (stereo unspecified), the growth is 48.6%.

For the next test, the system named is M14 melanoma. The test is described as above. The conditions noted are these: 10 µM unless noted.
Regarding `C=C(C)[C@@H]1CC[C@]2(C(=O)NCCNCCN)CC[C@]3(C)[C@H](CC[C@@H]4[C@@]5(C)C/C(=C/c6ccncc6)C(=O)C(C)(C)[C@@H]5CC[C@]43C)[C@@H]12`, the growth was 89.8%. Still for that read-out and setting: the result for `CS(=O)(=O)C1=CN(CCO)C(=O)N2CCCN=C12` reads 98.9%; that for `Cc1ccc(Sc2nnc(/N=C3\C(=O)Nc4ccccc43)s2)cc1`, 101%; that for `CCOc1nc(-c2ccccc2)cc2c(O)c(C(=O)NN)[nH]c(=O)c12`, 98.8%. On to `O=C1Nc2ccc(Br)cc2/C1=N/c1n[nH]c(=S)s1`, for which the growth was 99.8%.

For `CCCCCCCCCCCCCCCC(N)c1ccccc1` (stereo unspecified), the growth is 3.85% (active).

For `CCc1n(Cc2ccc3ccccc3c2)cc[n+]1Cc1ccc2ccccc2c1`, the growth is -9.48% (active). Still for that read-out and setting: the result for `Cc1ccc(-c2nc(N3CCNCC3)c3oc(-c4ccccc4)nc3n2)cc1` reads -92.3% (active); that for `O=C(OCc1ccc2cccc(O)c2n1)N1CCN(C(=O)c2cc3cc(F)ccc3[nH]2)CC1`, -77.7% (active); that for `CN1CCN(Cc2ccc(NC(=O)c3cncc(C#Cc4cnc(N)c5ccccc45)c3)cc2C(F)(F)F)CC1`, -79.3% (active). On the same count and under the same terms, the result for `CO/N=C(/C)c1ccc(NC(=O)CSc2nnc(-c3ccncc3)n2-c2ccccc2)cc1` reads 74.8%. Still for that read-out and setting: the result for `CC(=O)OC[C@]12CCC(C)(C)C[C@H]1[C@@]1(O)[C@H](O)C[C@@H]3[C@@]4(C)CCCNC(C)(C)[C@@H]4CC[C@@]3(C)[C@]1(C)CC2` reads 92.4%; that for `COc1cc(-n2cc(-c3cc(O)c(C/C=C(\C)CCC=C(C)C)c(O)c3)nn2)cc2c1O[C@]1(C)CC[C@@H](O)C(C)(C)[C@H]1C2`, -17.5% (active).

Turning to `CC(=O)c1cc(O)c2ccccc2c1O`, the growth was 105%. On the same count and under the same terms, the result for `CC[C@]12C=CCN3CC[C@@]4(c5cc(NC(=O)CCC(=O)OCc6cn(Cc7ccc(F)cc7)nn6)c(OC)cc5N(C)[C@H]4[C@@](O)(C(=O)OC)[C@@H]1OC(C)=O)[C@@H]32` reads 103%; that for `Cc1nn(-c2ccccc2)c(Oc2ccccn2)c1-c1nc2ccccc2s1`, 108%. Consider `O=C(Cn1c2c(c3ccccc31)CCCC2)Nc1ccc(-c2nc3ccccc3s2)cc1`, for which the growth is 108%. Same read-out and setting: the result for `N#Cc1c(N)nnn1Cc1cc(=O)oc2c1ccc1ccccc12` reads 101%. In the case of `O=C1N[C@@H]2NC(=[N+]3CCOCC3)N[C@@H]2N1`, the growth is 102%. With `CCN1C(=O)N(CC)C2C1NN=c1s/c(=C\c3ccc(Cl)cc3Cl)c(=O)n12` (stereo unspecified), the growth was 13.8%. Still for that read-out and setting: the result for `CC1=C(Nc2ccc(N3CCN(C)CC3)cc2)C(=O)c2cncnc2C1=O` reads 105%; that for `O=c1oc2ccccc2cc1C1=NN=C(SCc2ccccc2)SC1`, 95.7%.

Take `O=C(O)CNC1=C(Cl)C(=O)c2ccccc2C1=O`: the growth was 98.3%. The same measure, in the same setting: the result for `N#CC1=C(c2ccc(Cl)cc2)Nc2c(c(-c3ccc(Cl)cc3)nn2-c2ccccc2)C12C(=O)Nc1ccc(Cl)cc12` (stereo unspecified) reads 41.9%; that for `C=C(C)[C@@H]1CC[C@]2(C(=O)O)CC[C@]3(C)[C@H](CC[C@@H]4[C@@]5(C)C[C@@H](Cc6cn(CCO[C@@H]7O[C@H](COC(C)=O)[C@H](OC(C)=O)[C@H](OC(C)=O)[C@H]7OC(C)=O)nn6)[C@H](O)C(C)(C)[C@@H]5CC[C@]43C)[C@@H]12`, 81.2%. Still for that read-out and setting: the result for `Cc1ccc(NC(=S)NNC(=S)NNc2ccccc2)cc1C` reads 115%; that for `CCC(C)N(c1ccc(Cl)cc1)c1nc(-c2ccc(Br)cc2)cs1` (stereo unspecified), 95.6%. With `c1ccc(CNc2c3ccccc3nc3ccccc23)cc1`, the growth was 32.3%. Still for that read-out and setting: the result for `C=C(C)[C@@H]1CC[C@]2(C(=O)NCC#CCN3CCN(C)CC3)CC[C@]3(C)[C@H](CC[C@@H]4[C@@](C)(CCC#N)[C@H](C(=C)C)CC[C@]43C)[C@@H]12` reads 5.09% (active); that for `O=C1C(Cl)=C(Nc2ccc(O)cc2)C(=O)N1Cc1ccc(Cl)cc1`, 24.2%; that for `O=Cc1ccc([N+](=O)[O-])s1`, 92%. The same measure, in the same setting: the result for `COc1cc(/C=C\c2cc(/C=C\c3ccc(O)c(OC)c3)n(C(=O)COc3ccc(Cl)cc3Cl)n2)ccc1O` reads 4.34% (active); that for `CC1(c2ccccc2O)NN=C(/N=C/c2cccc([N+](=O)[O-])c2)N1C(Cc1c[nH]c2ccccc12)C(=O)O` (stereo unspecified), 92%. On the same count and under the same terms, the result for `COC(=O)CNC(=O)[C@H](Cc1ccccc1)NCc1ccncc1` reads 105%. With `O=C(Nc1cccnc1Nc1ccc(F)cc1)c1cn(Cc2cccc(Oc3ccccc3)c2)nn1`, the growth was 37.1%. Regarding `COc1ccc(-c2cn(-c3cc(OC)c(OC)c(OC)c3)c(=O)n2C(C)=O)cc1`, the growth is 92.6%. On to `COc1ccc(-c2nnc3n(C)c(=O)c4ccccc4n23)cc1N`, for which the growth is 13.6%. Still for that read-out and setting: the result for `CCN(CC)c1ccc(/C=C/C(=O)c2ccc(Nc3nc(Nc4ccccc4)nc(Nc4ccccc4)n3)cc2)cc1` reads 54.1%. Still for that read-out and setting: the result for `COP(=O)(OC)C(C)(C)CC(=O)CC(C#N)(C#N)C(C#N)C#N` reads 96.2%. On the same count and under the same terms, the result for `N#CC1CCc2c(c(-c3cn[nH]c3C(F)(F)F)nc3c(F)cc4[nH]ncc4c23)C1` (stereo unspecified) reads 18.9%.
